Assay results taken from PubChem BioAssay (Tox21).
Results filed as inconclusive are left out. Active and inactive are the calls of the source. Unless noted, the call rests on the fitted dose curve; in most records, active means well fitted curve in the direction sought with a large enough effect in the repeat runs; inconclusive means weak or mixed curves; inactive means no such curve, though single readings can be large; an effect the other way counts as inactive or inconclusive.

Experiments:
[1] = qHTS assay to test for compound auto fluorescence at 535 nm (green) in HEK293 cells (AID 720680)
[2] = qHTS assay to test for compound auto fluorescence at 460 nm (blue) in HEK293 cell free culture (AID 720681)
Summary of the method: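 Test compounds were pinned into cell-free culture medium (DMEM with 10% FBS) and fluorescence was read directly at Ex/Em 405/460 nm. Signals were expressed as fluorescence equivalents of triamterene, with DMSO vehicle as control.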

[3] = qHTS assay to test for compound auto fluorescence at 590 nm (red) in HEK293 cell free culture (AID 720683)
Summary of the method: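 Tox21 10K library compounds were pinned into cell-free DMEM with 10% FBS and fluorescence was read at excitation 540 nm. Activity is expressed as Rose Bengal sodium equivalency.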

[4] = qHTS assay to test for compound auto fluorescence at 590 nm (red) in HepG2 cell free culture (AID 720684)
Summary of the method: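 Red fluorescence (540 nm excitation, 590 nm emission) was measured after compound transfer into cell-free MEM supplemented with 10% FBS. Values are equivalencies against Rose Bengal sodium.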

[5] = qHTS assay to test for compound auto fluorescence at 460 nm (blue) in HepG2 cell free culture (AID 720685)
Summary of the method: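 Compound (23 nL) or DMSO pinned into cell-free MEM with 10% FBS; blue fluorescence read at 405/460 nm excitation/emission, expressed as auto-fluorescence equivalency to triamterene.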

[6] = qHTS assay to test for compound auto fluorescence at 535 nm (green) in HepG2 cell free culture (AID 720686)
[7] = qHTS assay to test for compound auto fluorescence at 460 nm (blue) in HepG2 cells (AID 720687)
Summary of the method: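 Cells (2,000/well in MEM with 10% FBS) attached overnight at 37 C, then were exposed to compound or DMSO for 1 hr at 37 C, 5% CO2. Fluorescence read at Ex/Em 405/460 nm, expressed as triamterene-equivalent signal.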

[8] = biological target: Glucocorticoid receptor (Homo sapiens) (UniProt P04150); assay: qHTS assay to identify small molecule agonists of the glucocorticoid receptor (GR) signaling pathway (AID 720691; active means well fitted activation curve with a large enough effect in the signal ratio in the repeat runs, not every such curve was filed as active; the % refers to the signal ratio)
Summary of the method: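 Fluorescence intensity from LiveBLAzer B/G FRET substrate (2 h, room temperature) reports beta-lactamase expression driven by the glucocorticoid response element in GR-bla HeLa cells after 18 h compound exposure at 37 C.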

[9] = biological target: Glucocorticoid receptor (Homo sapiens) (UniProt P04150); assay: qHTS assay to identify small molecule antagonists of the glucocorticoid receptor (GR) signaling pathway (AID 720692; active means well fitted inhibition curve with a large enough effect in the signal ratio in the repeat runs, not every such curve was filed as active; the % refers to the signal ratio)
Summary of the method: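 HeLa GR-bla cells; cmpd + dex 5 nM final, 18 h 37 C; LiveBLAzer B/G FRET substrate 2 h RT; fluorescence intensity read. Antagonist mode, qHTS.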

[10] = qHTS assay to identify small molecule antagonists of the glucocorticoid receptor (GR) signaling pathway - cell viability counter screen (AID 720693); further: nearly all actives have a fitted effect of over 55% in size
[11] = qHTS assay for identifying genotoxic compounds that show differential cytotoxicity against isogenic chicken DT40 cell lines with known DNA damage response pathways - Rev3 mutant cell line (AID 743014); further: nearly all actives have a fitted effect of over 55% in size
[12] = qHTS assay for identifying genotoxic compounds that show differential cytotoxicity against isogenic chicken DT40 cell lines with known DNA damage response pathways - Rad54/Ku70 mutant cell line (AID 743015); further: nearly all actives have a fitted effect of over 60% in size
[13] = qHTS assay to identify small molecule antagonists of the androgen receptor (AR) signaling pathway - cell viability counter screen (AID 743033; further: nearly all actives have a fitted effect of over 45% in size)
[14] = biological target: Androgen receptor (Homo sapiens) (UniProt P10275); assay: qHTS assay to identify small molecule antagonists of the androgen receptor (AR) signaling pathway (AID 743035; active means well fitted inhibition curve with a large enough effect in the signal ratio in the repeat runs, not every such curve was filed as active; the % refers to the signal ratio)
Summary of the method: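 Fluorescence from a beta-lactamase FRET substrate (LiveBLAzer B/G, 2 h, room temperature) measured inhibition of R1881-stimulated signaling in GeneBLAzer AR-UAS-bla HEK293 cells exposed to compound for 16 h at 37C.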

[15] = biological target: Androgen receptor (Homo sapiens) (UniProt P10275); assay: qHTS assay to identify small molecule agonists of the androgen receptor (AR) signaling pathway using the MDA cell line (AID 743040; further: nearly all actives have a fitted effect of over 20% in size)
Summary of the method: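 MDA-kb2 breast carcinoma cells stably carrying an MMTV-driven luciferase reporter (AR- and GR-responsive) were seeded and held 5 h at 37C, 0% CO2, then exposed to compounds in DMSO for 16 h. Luminescence was read 30 min after ONE-Glo addition.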

[16] = qHTS assay to identify small molecule antagonists of the androgen receptor (AR) signaling pathway using the MDA cell line - cell viability counter screen (AID 743041; further: nearly all actives have a fitted effect of over 45% in size)
Summary of the method: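 MDA-kb2 AR-luc human breast carcinoma cells (MMTV-luciferase, AR/GR responsive) were treated with compounds plus R1881 agonist for 16 h at 37 °C. Viability was read as CellTiter-Fluor fluorescence in the same wells as the reporter assay.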

[17] = biological target: Androgen receptor (Homo sapiens) (UniProt P10275); assay: qHTS assay to identify small molecule antagonists of the androgen receptor (AR) signaling pathway using the MDA cell line (AID 743042; further: nearly all actives have a fitted effect of over 55% in size)
Summary of the method: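 MDA-kb2 cells (human breast carcinoma, stably carrying an MMTV-luciferase reporter responsive to AR and GR) were plated at 3,000 cells/well and preincubated 5 hr at 37C, then given compound plus R1881 agonist for 16 h. ONE-Glo luminescence was read.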

[18] = qHTS assay for identifying genotoxic compounds that show differential cytotoxicity against isogenic chicken DT40 cell lines with known DNA damage response pathways - wild type cell line (AID 743012); further: nearly all actives have a fitted effect of over 60% in size
Summary of the method: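 Wild type DT40, 300 cells/well, ~0.5 h settle at 37 C/5% CO2; compounds in DMSO added by pintool; 40 h at 37 C/5% CO2; CellTiter-Glo, 30 min RT; luminescence.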

[19] = qHTS assay to test for compound auto fluorescence at 535 nm (green) in HEK293 cell free culture (AID 720682)
Summary of the method: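 Green-label autofluorescence (485 nm excitation, 535 nm emission) measured on compound added to cell-free culture medium (DMEM, 10% FBS). Output is expressed relative to fluorescein.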

[20] = biological target: Androgen receptor (Homo sapiens) (UniProt P10275); assay: qHTS assay to identify small molecule agonists of the androgen receptor (AR) signaling pathway (AID 743036; active means well fitted activation curve with a large enough effect in the signal ratio in the repeat runs, with a control signal flat, not every such curve was filed as active; the % refers to the signal ratio)
Summary of the method: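 AR-UAS-bla HEK293 cells, plated 4 h before dosing, were treated with compound for 16 h at 37C. beta-Lactamase reporter read after 2 h with LiveBLAzer B/G FRET substrate at room temperature.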
On the % scale 0 is the no-effect control and ±100 the full control effect.

Glucocorticoid receptor (Homo sapiens), sequence (P04150 whole entry, looked up): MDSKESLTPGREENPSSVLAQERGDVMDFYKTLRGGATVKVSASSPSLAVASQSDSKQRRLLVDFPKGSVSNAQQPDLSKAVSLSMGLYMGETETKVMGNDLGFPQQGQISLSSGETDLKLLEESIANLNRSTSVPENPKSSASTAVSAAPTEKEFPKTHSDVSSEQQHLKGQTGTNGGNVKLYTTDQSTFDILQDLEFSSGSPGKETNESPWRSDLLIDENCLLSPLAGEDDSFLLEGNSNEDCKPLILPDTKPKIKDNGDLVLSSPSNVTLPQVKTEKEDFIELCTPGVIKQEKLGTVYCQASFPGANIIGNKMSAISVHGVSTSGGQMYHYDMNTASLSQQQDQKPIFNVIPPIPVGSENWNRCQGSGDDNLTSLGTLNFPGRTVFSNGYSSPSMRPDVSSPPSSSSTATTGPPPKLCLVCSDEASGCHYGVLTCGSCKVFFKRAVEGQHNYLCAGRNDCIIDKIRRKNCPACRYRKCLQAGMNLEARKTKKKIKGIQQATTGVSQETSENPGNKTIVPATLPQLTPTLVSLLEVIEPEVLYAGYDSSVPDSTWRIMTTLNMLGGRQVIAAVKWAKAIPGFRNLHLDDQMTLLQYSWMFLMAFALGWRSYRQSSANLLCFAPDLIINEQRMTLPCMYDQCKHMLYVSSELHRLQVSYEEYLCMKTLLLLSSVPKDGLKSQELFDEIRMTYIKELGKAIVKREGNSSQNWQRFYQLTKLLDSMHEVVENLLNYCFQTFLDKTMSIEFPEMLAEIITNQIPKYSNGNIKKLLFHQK
Androgen receptor (Homo sapiens), sequence (P10275 whole entry, looked up): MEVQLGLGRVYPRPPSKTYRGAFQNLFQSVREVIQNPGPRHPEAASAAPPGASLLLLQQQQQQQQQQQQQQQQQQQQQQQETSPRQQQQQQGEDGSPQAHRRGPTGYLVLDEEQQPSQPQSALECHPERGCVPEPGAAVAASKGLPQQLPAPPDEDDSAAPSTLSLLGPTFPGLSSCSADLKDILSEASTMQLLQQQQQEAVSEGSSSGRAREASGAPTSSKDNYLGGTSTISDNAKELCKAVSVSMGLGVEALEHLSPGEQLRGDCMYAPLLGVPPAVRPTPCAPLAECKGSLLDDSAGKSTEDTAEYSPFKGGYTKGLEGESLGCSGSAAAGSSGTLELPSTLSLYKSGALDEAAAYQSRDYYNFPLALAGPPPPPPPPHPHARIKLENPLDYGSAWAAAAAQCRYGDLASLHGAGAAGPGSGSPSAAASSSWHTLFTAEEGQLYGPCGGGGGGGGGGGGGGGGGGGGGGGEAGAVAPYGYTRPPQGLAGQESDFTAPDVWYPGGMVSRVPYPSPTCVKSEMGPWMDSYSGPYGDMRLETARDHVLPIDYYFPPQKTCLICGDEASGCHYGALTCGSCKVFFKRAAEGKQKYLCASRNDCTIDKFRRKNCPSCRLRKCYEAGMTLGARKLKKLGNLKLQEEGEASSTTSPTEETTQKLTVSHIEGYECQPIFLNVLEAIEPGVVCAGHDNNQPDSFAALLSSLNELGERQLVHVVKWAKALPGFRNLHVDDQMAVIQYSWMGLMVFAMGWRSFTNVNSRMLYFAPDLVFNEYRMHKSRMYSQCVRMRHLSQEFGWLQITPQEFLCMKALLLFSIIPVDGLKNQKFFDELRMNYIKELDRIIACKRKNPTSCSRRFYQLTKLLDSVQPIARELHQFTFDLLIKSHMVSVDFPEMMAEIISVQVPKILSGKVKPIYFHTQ

C=CCOC(=O)CCCCCC
inactive: outcome [1] | outcome [2] | outcome [3] | outcome [4] | outcome [5] | outcome [6] | outcome [7] | Potency [8] | outcome [9] | outcome [10] | Potency [11] | Potency [12] | outcome [13] | outcome [14] | Potency [15] | Potency [16] | outcome [17]

CC(C)=CCC/C(C)=C/COC=O
inactive: outcome [1] | outcome [2] | outcome [3] | outcome [4] | outcome [5] | outcome [6] | outcome [10] | Potency [18] | Potency [12] | outcome [13] | Potency [16]

CC(C)Nc1ccccc1
inactive: outcome [1] | outcome [2] | outcome [3] | outcome [4] | outcome [5] | outcome [6] | outcome [7] | Potency [8] | outcome [9] | outcome [10] | Potency [18] | Potency [11] | Potency [12] | outcome [13] | Potency [16]

CCC(C)C(=O)OCCc1ccccc1 (stereo unspecified)
inactive: outcome [1] | outcome [19] | outcome [3] | outcome [4] | outcome [5] | outcome [6] | outcome [7] | Potency [8] | outcome [9] | outcome [10] | Potency [18] | Potency [12] | outcome [13] | Potency [16]

COC(=O)c1ccccc1C(=O)O
inactive: outcome [1] | outcome [2] | outcome [3] | outcome [4] | outcome [5] | outcome [6] | outcome [7] | Potency [8] | outcome [9] | outcome [10] | Potency [11] | Potency [12] | outcome [13] | Potency [16]

CN(C)CCCO[C@@H]1[C@H]2OC(C)(C)O[C@H]2O[C@@H]1C(O)CO (stereo partly specified)
inactive: outcome [1] | outcome [2] | outcome [3] | outcome [4] | outcome [5] | outcome [6] | outcome [7] | Potency [8] | outcome [9] | outcome [10] | Potency [18] | Potency [11] | Potency [12] | outcome [13] | Potency [16]

CCCC(=O)Nc1ccc(OCC(O)CNC(C)C)c(C(C)=O)c1 (stereo unspecified)
inactive: fluorescence, % of fluorescein [1] -0.0845% [at 18.6 µM] | activity change [19] -0.021% [at 18.6 µM] | fluorescence, % of fluorescent control [3] 0.214% [at 18.6 µM] | fluorescence, % of Rose Bengal [4] -0.252% [at 18.6 µM] | fluorescence, % of fluorescent control [5] -0.0068% [at 18.6 µM] | fluorescence, % of fluorescein control [6] -0.0602% [at 18.6 µM] | fluorescence, % of fluorescent control [7] 0.0344% [at 18.6 µM] | Potency [8] | outcome [9] | outcome [10] | Potency [18] | Potency [11] | Potency [12] | outcome [13] | Potency [16]

CCO[Si](CC)(OCC)OCC
inactive: outcome [1] | outcome [2] | outcome [3] | outcome [4] | outcome [5] | outcome [6] | outcome [7] | outcome [10] | Potency [11] | Potency [12] | outcome [13] | outcome [14] | Potency [15] | Potency [16] | outcome [17]

Cc1cccc(Cl)c1
inactive: outcome [1] | outcome [2] | outcome [3] | outcome [4] | outcome [5] | outcome [6] | outcome [7] | Potency [8] | outcome [9] | outcome [10] | Potency [18] | Potency [12] | outcome [13] | Potency [16]

C=CCCCC
inactive: outcome [1] | outcome [2] | outcome [3] | outcome [4] | outcome [5] | outcome [6] | outcome [7] | Potency [8] | outcome [9] | outcome [10] | Potency [18] | Potency [11] | Potency [12] | outcome [13] | Potency [16]

CC(S)C(C)S (stereo unspecified)
inactive: outcome [1] | outcome [2] | outcome [3] | outcome [4] | outcome [5] | outcome [6] | outcome [7] | Potency [8] | outcome [9] | outcome [10] | Potency [18] | Potency [12] | outcome [13] | outcome [14] | outcome [20] | Potency [15] | Potency [16] | outcome [17]

CCCSSCCC
inactive: outcome [1] | outcome [2] | outcome [3] | outcome [4] | outcome [5] | outcome [6] | outcome [7] | Potency [8] | outcome [9] | outcome [10] | Potency [18] | Potency [12] | outcome [13] | Potency [16]

CN(C)CCN(C)CCO
inactive: outcome [1] | outcome [2] | outcome [3] | outcome [4] | outcome [5] | outcome [6] | outcome [7] | Potency [8] | outcome [10] | Potency [18] | Potency [11] | Potency [12] | outcome [13] | Potency [16]

CN(C)C(C)(C)CO
inactive: outcome [1] | outcome [2] | outcome [3] | outcome [4] | outcome [5] | outcome [6] | outcome [7] | Potency [8] | outcome [9] | outcome [10] | Potency [11] | Potency [12] | outcome [13] | Potency [16]

C=Cc1ccc(C(C)(C)C)cc1
inactive: outcome [1] | outcome [2] | outcome [3] | outcome [4] | outcome [5] | outcome [6] | outcome [7] | outcome [10] | Potency [18] | Potency [11] | Potency [12] | outcome [13]

Cc1cc(-c2ccccc2)nnc1NCCN1CCOCC1
inactive: outcome [1] | outcome [2] | outcome [3] | outcome [4] | outcome [5] | outcome [7] | outcome [10] | Potency [18] | Potency [11] | Potency [12] | outcome [13] | Potency [16]

N#Cc1cscn1
inactive: outcome [1] | outcome [2] | outcome [3] | outcome [4] | outcome [5] | outcome [6] | outcome [10] | Potency [18] | Potency [11] | Potency [12] | outcome [13] | Potency [16]
